Data on 18 sequences can be found in the supplement of paper PMC6555819.

The assay concerns PPARg:RXRa 270nM:90nM, anti-RXR (NR concentration 270 nM, RXRa partner concentration 90 nM). Put plainly: PBM binding z-score (relative to random genomic background probes); higher = stronger binding; sequences stand for … in GC…GCGATTGACAGCGTAGAATGAAGG
An outline of the steps: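 Custom Agilent 4×180K protein-binding microarrays carried double-stranded probes. Their 34-nt variable regions held direct-repeat seeds, single-nucleotide variants, half-site ablations and random human genomic background sequences. Arrays were incubated 1 h with ligand-free nuclear receptor dimers in PBS pH 7.4, 2% milk, 0.02% Triton X-100, 1 mM DTT, 0.2 mg/mL BSA and 0.4 mg/ml salmon testes DNA. Antibodies against each partner (one per run) detected binding, and scanned fluorescence was regression-normalized. Binding z-scores use random background probes as reference.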
For CCTTACGGGTCAAGAGGTTATAGCACGACGAGCG, the PBM binding z-score is 5.64.

Regarding TAGCCTAGGTCGTGGGCCAGTATACCACGCGAAC, the PBM binding z-score amounted to 0.511.

On to TCATATAGGTAAATGCTAGGTGAAGGTCCGATCT, for which the PBM binding z-score turned out to be 2.13. The same measure for CCGAGTAGGTTATGGGGCATTCTGGCAACGGTGA: 4.15; for TCATATAGGTTAACAGGTGAAAGTCCGTAAGTTA: 5.12; for CCTCGGAGGACAGAAGGTCAGAGATGTCCGCTTT: 0.542. In turn, GCTTGTAGATCAATGTTAAGAAAGACTAAGCTAA displayed a PBM binding z-score of -0.385.

With GGAACGAAGGCAAGTTGATAGCAGAGTTTGATGG, the PBM binding z-score was -0.479. Consider CCTAGTTGGCCAGGAGGTCACACACCGGATATGA, for which the PBM binding z-score came to 2.91. Turning to GATACAGGATCAAGGCCAGAGTACGCGTATTGAT, the PBM binding z-score turned out to be 0.356. As to ATATGTAGGTTATCGAGTCATTCAGTTTGCGCAT, the PBM binding z-score stood at 4.14. Consider ACTATCAGTTGACTTAGGGCAACCGATACGACGC, for which the PBM binding z-score is 0.0453. Consider CATACAAGGTCAGCTAGGCCAGAGTAGGGACGGC, for which the PBM binding z-score came out at 3.36. The same measure for CGTCGAAGTTCAACTAAGGTAACGTAAAGCACGC: 1.98. Under ATATGTAGGTTATATCCGGGTCATTCAGGCTATG stands 4.07; under TCTGGTTGGTCACGGAGGTCACACACGACGGGTA, 3.7; under TCGAGTAGGTTAGTCGGGGCATGCAGCCAACATA, 0.809. The same measure for CCTAACGGGTCACGAGGTTATAGCACGACGAGCG: 5.88.
